# Assay results from the supplement of paper PMC10338343.
# ± gives the standard deviation.
# Tested on: MILI (PIWIL2) piRISC loaded with L1MC piRNA (26 nt)
# Test: pre-steady-state target cleavage rate (min^-1); guide: L1MC piRNA 5'p-UAACUAAAUACUAUGCAAGCUGUAGG; MIWI and MILI are mouse PIWI proteins and EfPiwi is from a freshwater sponge; tags in brackets are library labels; higher = faster piRNA-guided slicing of the target
# Conditions: auxiliary factor: 500 nM mouse GTSF1
# Protocol: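 Cleave-'n-Seq: a library of target RNAs (target site embedded in constant flanks, ACAGCATTCCGCGTTAGTGATATCCG... 5' flank; DNA-blocked outside the site) at 0.1 nM was incubated with 1 nM active mouse MILI or MIWI piRISC (synthetic 5'-monophosphorylated piRNA guide) with or without 500 nM mouse GTSF1 at 33 °C for 1 min to 16 h. Uncleaved targets were sequenced and normalised to non-target controls, and the pooled three trials were fitted to a burst-and-steady-state model to give the pre-steady-state cleavage rate (min^-1; k3 is constrained to at most 1e-4). Sequence is the target site only; target names encode pairing extent (gX:gY) and contiguous / 1-mismatch / 2-mismatch / bulge geometry. Fits with R² ≤ 0 are excluded.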
row,Sequence,pre-steady-state target cleavage rate
1,UCCUGCUACACGUUGCAUAGUAUUUAGUAA,0.215 ± 0.028
2,UCCUGGAUGUCCUUGCAUAGUAUUUAGUUC [g2:g19:cont:t1C],0.0893 ± 0.011
3,UCCUGGAACAGCUUGCAAUGUAUUUAGUAA,0.0829 ± 0.011
4,UCCUCGUACAGCUUGCAUAGUAUAUAGUUA,0.251 ± 0.02
5,UCCUCCUACAGCUUGCAUUGUAUUUUGUUA,0.0994 ± 0.015
6,UCCUGGAUGUGCUAGCAUACUAUUUAGUUA,0.0195 ± 0.0053
7,UCCUCCUACAGGUUCCAUAGUAUUUAGUUA,0.0813 ± 0.027
8,UCCUGGUACAGCUUGCAUAGUAUUUGUUA,0.0839 ± 0.022
9,UCCUGGAUGAGCUUGCAUAUAUUUAGUUA,0.00951 ± 0.0043
10,UCCUGCUAGACCUUGCAUAGUAUUUAGUUA,0.171 ± 0.02
11,UCCUGGAUGACCUUGCAUAGUAUUUAGUUA,0.177 ± 0.023
12,UCCUGGAACAGCUUGCACAGUAUUUAGUUA,0.169 ± 0.014
13,UCCUGGAACAGCUUGCAUAGUUUUUAGUUA,0.0586 ± 0.01
14,UCCUGGUACAACUUGCAUAGUAUUUAGUUA,0.273 ± 0.023
15,UCCUCCUACUCGUUGCAUAGUAUUUAGAAA,0.076 ± 0.019
16,UCCUGGAUGAGCUUGCAUAGUAAUUUAGUUA,0.0721 ± 0.0082
17,UCCUGGUAGAGCUUGCUUAGUAUUUAGUUA,0.226 ± 0.012
18,UCCUGGAUGUCGAUAGCAUAGUAUUUAGUUA,0.0459 ± 0.014
19,UCCUGGUUGAGCUUGCAUAGUAUUUACAAA,0.0198 ± 0.0068
20,UCCUGGAUCAGCUUGCAAUGUAUUUACAAA,0.0196 ± 0.0061
21,UCCUCCUACAGAUUGCAUAGUAUUUAGUUA,0.236 ± 0.014

# Same assay, conditions: auxiliary factor: none (no GTSF1)
row,Sequence,pre-steady-state target cleavage rate
1,UCCUGCUACACGUUGCAUAGUAUUUAGUAA,0.00567 ± 0.0021
2,UCCUGGAUGUCCUUGCAUAGUAUUUAGUUC [g2:g19:cont:t1C],0.00931 ± 0.0026
3,UCCUGGAACAGCUUGCAAUGUAUUUAGUAA,0.00326 ± 0.0026
4,UCCUCGUACAGCUUGCAUAGUAUAUAGUUA,0.00528 ± 0.0018
5,UCCUCCUACAGCUUGCAUUGUAUUUUGUUA,0.00327 ± 0.0022
6,UCCUGGAUGUGCUAGCAUACUAUUUAGUUA,0.00539 ± 0.002
7,UCCUGGAUGUCGAACGAAAGUAUUUUGUUA,< 0.0001
8,UCCUGGAUGUCGAAGCAUACAUUUUAGUUA,< 0.0001
9,UCCUGCUAGACCUUGCAUAGUAUUUAGUUA,0.00811 ± 0.0031
10,UCCUGGAUGACCUUGCAUAGUAUUUAGUUA,0.0057 ± 0.0024
11,UCCUGGAACAGCUUGCACAGUAUUUAGUUA,0.0128 ± 0.003
12,UCCUGGAACAGCUUGCAUAGUUUUUAGUUA,0.00493 ± 0.0022
13,UCCUGGUACAACUUGCAUAGUAUUUAGUUA,0.012 ± 0.0031
14,UCCUGGAUGAGCUUGCAUAGUAAUUUAGUUA,0.00789 ± 0.0023
15,UCCUGGAUGUCCUUGCAUACAUAAAUCAAA [g12:g19:cont:t1A],< 0.0001
16,UCCUGGUAGAGCUUGCUUAGUAUUUAGUUA,0.00793 ± 0.0029
17,UCCUGGAUGUCGAUAGCAUAGUAUUUAGUUA,0.00341 ± 0.0026
18,UCCUCCUACAGAUUGCAUAGUAUUUAGUUA,0.00814 ± 0.0018
